Test results published in PubChem BioAssay AID1159580 (chemical genetic matrix, 2015).
Out of some 5,500 compounds screened, about 2,000 (36%) were called active. Roughly 18% stayed inconclusive and do not appear here. Rule as the data show it: active = normalized growth mostly below about 0.91 (no sharp cut-off); inconclusive = no clear call, values can overlap the other calls; inactive = mostly above about 0.92. This is one part of the list.

Assay: chemical genetic growth profiling, strain panel (AID 1159580);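 also: tested at 20 µM; growth read once vehicle control cultures reached saturation at 30 °C; 1 = growth at the plate median or of vehicle wells; lower values mean less growth of the strain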
Conditions: S. cerevisiae deletion strains, growth OD

Measured: normalized growth

CCCN1CCC[C@@H]2Cc3nc(N)ncc3C[C@H]21
inactive: locus YAL013W, strain DEP1, stronger effect = lower value 1.02 | locus YAL040C, strain CLN3, stronger effect = lower value 1.01 | locus YCL061C, strain MRC1 (second series), stronger effect = lower value 1.01 | locus YDR363W, strain ESC2, stronger effect = lower value 0.999 | locus YER002W, strain NOP16, stronger effect = lower value 1.02 | locus YMR307W, strain GAS1, stronger effect = lower value 0.995 | locus YNL128W, strain TEP1, stronger effect = lower value 1.01 | locus YNL175C, strain NOP13, stronger effect = lower value 1.02 | locus YNL197C, strain WHI3, stronger effect = lower value 1.01 | locus YNL224C, strain SQS1, stronger effect = lower value 1.01 | locus YNL322C, strain KRE1, stronger effect = lower value 0.999 | locus YOR083W, strain WHI5 (second series), stronger effect = lower value 1.01 | locus YPL241C, strain CIN2, stronger effect = lower value 1
